The source made the active and inactive calls. The call rests on the fitted dose curve; in most records, active means well fitted curve in the direction sought with a large enough effect; inconclusive means small, poorly fitted or top-dose-only effect, or effect the other way, or another doubt; inactive means no such curve, though single readings can be large or run the other way.
Molecular target: Pyruvate kinase PKLR (Homo sapiens) (UniProt P30613)
Assay: Secondary Concentration-Response Assay for Activators of Human Liver Pyruvate Kinase: for Probe SAR
Conditions: purified hPK-L, ATP production, Kinase-Glo luminescence; series mostly up to 58.3 µM
Description: NIH Chemical Genomics Center [NCGC]
Matthew G. Vander Heiden, M.D., Ph.D. [Harvard Medical School, 77 Avenue Louis Pasteur, Boston, MA 02115]
Human pyruvate kinase liver (hPK-L) enzyme was supplied as a highly purified (>95% pure) preparation from Harvard Medical School and assayed for its ability to generate ATP from ADP using phosphoenolpyruvate (PEP) as a substrate. ATP generation was detected in a coupled reaction by luciferase-mediated luminescence, an ATP-dependent process. Pyruvate kinase substrates, PEP and ADP, were present in the assay at Km and approximately 10-fold below Km respectively. The enzyme was assayed at an intermediate level of activity to screen for both inhibitors and activators.
NCGC Assay Protocol Summary for L-isoform:
Three uL of substrate mix (at r.t.) in assay buffer (50 mM Imidazole pH7.2, 50 mM KCl, 7 mM MgCl2, 0.01% Tween 20, 0.05% BSA) was dispensed into white solid bottom 1,536 well microtiter plates so that the final concentrations of substrates in the assay were 0.1 mM ADP and 0.5 mM PEP. 23 nL of compound were delivered by a pin tool and 1 uL of enzyme mix (final concentration of 0.1 nM) in assay buffer (4 degree Celsius) was added. Plates were incubated at room temperature for 1 hour. Two uL of detection mix (Kinase-Glo, Promega; at 4 degree Celsius protected from light) was added and luminescence read by a ViewLux (Perkin Elmer) at 1 second exposure/plate. Data were normalized to the uninhibited (row 31). Additionally, a no enzyme and 5-fold enzyme control was dispensed in row 32, split equally between the two conditions.

Sequence of Pyruvate kinase PKLR (Homo sapiens) (P30613 whole entry, looked up): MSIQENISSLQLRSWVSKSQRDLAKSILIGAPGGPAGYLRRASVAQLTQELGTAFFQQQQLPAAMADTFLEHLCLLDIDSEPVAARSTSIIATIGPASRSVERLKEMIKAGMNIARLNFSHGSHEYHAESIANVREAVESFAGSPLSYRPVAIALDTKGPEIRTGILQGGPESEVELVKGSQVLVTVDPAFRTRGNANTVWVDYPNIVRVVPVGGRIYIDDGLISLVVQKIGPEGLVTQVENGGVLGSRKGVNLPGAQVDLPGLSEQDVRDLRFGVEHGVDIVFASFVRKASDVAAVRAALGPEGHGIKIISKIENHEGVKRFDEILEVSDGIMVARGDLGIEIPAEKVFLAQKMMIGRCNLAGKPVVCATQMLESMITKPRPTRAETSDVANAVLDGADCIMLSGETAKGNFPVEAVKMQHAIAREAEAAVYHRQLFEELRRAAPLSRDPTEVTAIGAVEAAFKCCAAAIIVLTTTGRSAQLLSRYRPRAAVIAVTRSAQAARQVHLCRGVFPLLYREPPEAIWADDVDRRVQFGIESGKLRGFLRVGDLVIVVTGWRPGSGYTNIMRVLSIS

outcome, inactive:
Cc1cc(N2C(=O)c3ccccc3C2=O)no1
O=C1CCc2cc(S(=O)(=O)Nc3ccc4ncccc4c3)ccc2N1
Cc1ccc(Nc2c(-c3ccc(C)o3)nc3cccc(C)n23)cc1
O=C1CCc2cc(S(=O)(=O)Nc3ccccc3Cl)ccc2N1
O=C1c2ccccc2C(=O)N1c1cccc2ccncc12
O=C1c2ccccc2C(=O)N1c1cc(=O)c2ccccc2[nH]1
O=S1(=O)N=C(Oc2ccccc2)c2ccccc21
COc1cc(N2C(=O)c3ccccc3C2=O)c2ncccc2c1
COc1cccc(OC2=NS(=O)(=O)c3ccccc32)c1
CCCCN1C(=O)c2ccccc2C1=O
O=C1c2ccccc2C(=O)N1c1ccc(O)cc1
Cc1ccccc1OC1=NS(=O)(=O)c2ccccc21
Cc1ccc(N2C(=O)c3ccccc3C2=O)c(C)c1
Cc1ccc(Nc2c(-c3ccsc3)nc3c(C)cccn23)cc1
Cc1ccc(NS(=O)(=O)c2cccc(F)c2)cc1C
O=C1c2ccccc2C(=O)N1c1cccnc1
Cc1ccc(-c2nc3ccccn3c2Nc2ccccc2C)o1
CCNc1cccc(S(=O)(=O)N2CCN(S(=O)(=O)c3ccc4c(c3)OCCO4)CC2)c1
Cc1ccc(NS(=O)(=O)c2cc3c(cc2F)NC(=O)CC3)cc1C
O=C1CCc2cc(S(=O)(=O)Nc3ccc4c(c3)OCCO4)ccc2N1
CNc1cccc(S(=O)(=O)N2CCN(S(=O)(=O)c3ccc4c(c3)OCCO4)CC2)c1
O=C1CCc2cc(S(=O)(=O)Nc3cccc4ccccc34)ccc2N1
Nc1cc(S(=O)(=O)N2CCN(S(=O)(=O)c3ccc4c(c3)OCCO4)CC2)ccn1
COc1cccc(NS(=O)(=O)c2ccc3c(c2)CCC(=O)N3)c1
Cc1ccc(NS(=O)(=O)c2cc3c(cc2F)NC(=O)CC3)cc1Cl
Cc1ccc(NS(=O)(=O)c2cc3c(cc2Cl)NC(=O)C3)cc1C
COc1cc(F)c(S(=O)(=O)N2CCCN(S(=O)(=O)c3cccc(N)c3)CC2)c(F)c1
Cc1ccc(Nc2c(-c3ccc(C)s3)nc3cccc(C)n23)cc1
Cc1ccc2nc(-c3ccc(C)o3)c(Nc3ccc(F)cc3)n2c1
Cc1ccc(NS(=O)(=O)c2cc3c(cc2C)NC(=O)CO3)cc1C
Cc1ccc(NS(=O)(=O)c2cc3c(cc2N2CCCCC2)NC(=O)CC3)cc1C
Cc1ccc(NS(=O)(=O)c2ccc3c(c2)CCC(=O)N3)cc1C
O=C1c2ccccc2C(=O)N1c1cnc2ccccc2c1
CC(=O)Nc1cccc(S(=O)(=O)Nc2ccc(C)c(C)c2)c1
Cc1ccc(-c2nc3cnccn3c2Nc2ccc(C(C)C)cc2)o1
Cc1ccc(NS(=O)(=O)c2cc3c(cc2Cl)NC(=O)CO3)cc1C
Cc1cccc(OC2=NS(=O)(=O)c3ccccc32)c1
Cc1nc(-c2ccc(S(=O)(=O)Nc3ccc(C)c(C)c3)s2)cs1
O=C1c2ccccc2C(=O)N1c1ccncc1
O=C1CCc2cc(S(=O)(=O)Nc3ccccn3)ccc2N1
